Bioassay records: PubChem, National Center for Advancing Translational Sciences (NCATS)
PTHR1 agonist – qHTS for PTHR1 Agonists: Primary Screen | Potency, µM (doses to about 115 µM), without a hit: at the highest dose activation, usual class: activators | AID 743266, 2014 | 410,000 compounds, 0.075% hits | Parathyroid hormone/parathyroid hormone-related peptide receptor (Homo sapiens), Q03431 | HEK293 GP2 PTHR1 cells, GloSensor cAMP luminescence, 1 h; note: nearly all actives have a fitted effect of over 55% in size
Target sequence (Q03431 whole entry, looked up): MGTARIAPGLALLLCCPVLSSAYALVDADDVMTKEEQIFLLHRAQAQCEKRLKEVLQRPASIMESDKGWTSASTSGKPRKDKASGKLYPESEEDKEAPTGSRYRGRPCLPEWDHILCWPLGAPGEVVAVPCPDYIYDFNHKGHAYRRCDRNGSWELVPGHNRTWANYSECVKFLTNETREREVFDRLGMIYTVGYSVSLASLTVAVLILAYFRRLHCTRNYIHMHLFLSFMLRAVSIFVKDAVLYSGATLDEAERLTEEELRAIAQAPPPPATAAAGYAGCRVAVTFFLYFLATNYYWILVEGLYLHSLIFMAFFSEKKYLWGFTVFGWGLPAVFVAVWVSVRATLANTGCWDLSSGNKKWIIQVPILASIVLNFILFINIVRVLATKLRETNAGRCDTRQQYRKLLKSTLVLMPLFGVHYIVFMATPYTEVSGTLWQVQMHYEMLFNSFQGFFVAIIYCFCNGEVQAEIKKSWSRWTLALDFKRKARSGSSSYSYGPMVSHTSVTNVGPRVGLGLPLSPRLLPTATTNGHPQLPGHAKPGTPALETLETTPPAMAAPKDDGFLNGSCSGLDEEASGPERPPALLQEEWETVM
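HEK-293-derived GP2 cells expressing PTHR1 and a GloSensor cAMP reporter, 3,000/well, plated overnight, given luciferin plus IBMX (each 0.5 mM as added) for 1 h at 37 °C, then compound for 1 h at 37 °C. Luminescence was read after 15 min at room temperature.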
GLP-1R inv ag – qHTS of GLP-1 Receptor Inverse Agonists (Inhibition Mode); Glucagon-like peptide 1 receptor (Homo sapiens), P43220; HEK293 GLP-1R CRE-luciferase, luminescence, 24 h; GLP-1R form is constitutively active; Potency, µM (doses to about 38.3 µM), without a hit: at the top dose activity change, negative = inhibition, usual class: inhibitors; 410,000 compounds, 1.6% hits; note: % is set by controls: 0 for no effect and ±100 for the full control effect; nearly all actives have a fitted effect of over 55% in size
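Constitutively active GLP-1R drives a cAMP-responsive luciferase in stably transfected HEK293 cells; test compounds are added after overnight (12 h) attachment and left 24 hr, and signal loss in luminescence marks inhibition.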
RGS4 inhibitor – Inhibitors of Regulator of G Protein Signaling (RGS) 4: qHTS | Transcreener GDP fluorescence polarization, RGS4-accelerated GTP hydrolysis | Regulator of G-protein signaling 4 (Homo sapiens), P49798 | Potency, µM (series often up to 114 µM), for the others: at the highest dose activity change, negative = inhibition, hits mostly inhibitors | 390,000 compounds, 0.039% hits | AID 504845, 2011; note: % is set by controls: 0 for no effect and ±100 for the full control effect; nearly all actives have a fitted effect of over 75% in size
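MLSMR compounds (23 nl, pin-transferred) preincubated 10 min at room temperature with a 500nM (2x) first reagent, then RGS4 at 900nM (2x) plus Transcreener GDP mix added; fluorescence polarization (620/688 nm) read before and after 90 min at 30 °C.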
HEK293 tox – qHTS of GLP-1 Receptor Inverse Agonists: Cytotox Screen; Potency, µM (highest dose often 38.3 µM), for inactives: top-dose activity change, negative = inhibition, usual class: inhibitors; 410,000 compounds, 0.13% hits; HEK293 cAMP-luciferase reporter cells, luminescence, 24 h;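 note: loss of luciferase light is scored as toxicity; % is set by controls: 0 for no effect and ±100 for the full control effect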
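1536-well qHTS counterscreen of the MLSMR; 200 cells/uL, 12 h pre-incubation, 23 nL cpd, 24 h at 37 deg C 5% CO2, luciferase detection reagent, 12 min RT, luminescence. Inhibition = undesired.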
GCN5L2 inh – qHTS Assay for Inhibitors of GCN5L2. Histone acetyltransferase KAT2A (Homo sapiens), Q92830. GCN5L2 HAT assay, ThioGlo1 CoA-SH fluorescence. Potency, µM (titrated, usually from 58.9 µM), for inactives: top-dose activity change, negative = inhibition, most hits filed as inhibitors. 390,000 compounds, 0.21% hits. AID 504327, 2011; note: % is set by controls: 0 for no effect and ±100 for the full control effect
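GCN5L2 (20 nM) in 50mM HEPES pH 7.5, 0.1mM EDTA, 0.01% Tween-20 preincubated 15 min with compounds at room temperature. Reaction started with H3(1-25) 75uM, acetyl-CoA 70uM, ThioGlo1 50uM; CoA-thiol fluorescence (Ex340/Em540) read at 0 and 20 min.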
GLP-1R agonist – qHTS of GLP-1 Receptor Agonists; Glucagon-like peptide 1 receptor (Homo sapiens), P43220; HEK293 GLP-1R CRE-luciferase, luminescence, 4-6 h; cells express a hypersensitive GLP-1R form; Potency, µM (series often up to 45.6 µM), for inactives: top-dose activation, most hits filed as activators; 380,000 compounds, 0.007% hits; AID 624172, 2012; note: % of control where 0% means no effect
Active calls of the source: *; i = inactive; ? = inconclusive; . = no result shown; [ ] = another dose, or the depositor's remark. Sampled rows, rich in hits. Any-hit rate of the full collection: about 1.8%. Calls come from the whole dose curve; as a rule, active = well fitted curve in the direction sought with a large enough effect; inconclusive = small, poorly fitted or top-dose-only effect, or another doubt; inactive = no such curve, though single readings can be large; an effect the other way counts as inactive or inconclusive. Potency is the fitted concentration of half-maximal effect.

SMILES	PTHR1 agonist	GLP-1R inv ag	RGS4 inhibitor	HEK293 tox	GCN5L2 inh	GLP-1R agonist
CCOC(=O)C(=O)Cc1nc(OCc2ccccc2)cc(OCc2ccccc2)n1	i	10µM*	5%	18%	.	16%
CCOC(=O)CCc1c(C)nc(SCc2ccc(C(=O)O)cc2)c(C#N)c1C	-45%	17%	43%	4%	-5%	-7%
CN(CC(=O)N1CCc2ccccc21)S(=O)(=O)c1ccc(Cl)cc1	i	?	-15%	3%	-6%	3%
Cc1ccc(/C=N/NC(=O)CSc2nc3ccccc3n2Cc2ccc(Cl)cc2)o1	-18%	10µM*	-39%	-23%	-6%	-9%
Cn1ncc2c(Nc3cccc(Cl)c3)nc(Nc3cccc(Cl)c3)nc21	i	11µM*	5%	-29%	-1%	6%
O=C(O)c1cc(-c2ccco2)nn1-c1ccc(Cl)cc1	14%	-3%[0.307 µM]	?	6%[0.307 µM]	20µM*	1%
CN1CCCC2(CCN(S(=O)(=O)c3ccccc3)CC2)C1	.	.	.	.	6%	.
CCOC(=O)C1=C(c2ccccc2)NC(N)=NC1c1ccc(OCc2ccc(C(=O)OC)cc2)cc1 (stereo not given)	i	8.9µM*	3%[11.4 µM]	?	-5%	8%
COCCCn1c(SCC(=O)OC2CCCCC2)nnc1-c1cccs1	0.28µM*	-8%	13%	7%	-1%	1%
CCCCCCn1cc(CN2CC(N3CCN(CCO)CC3)CS2(=O)=O)nn1 (stereo not given)	i	11%	.	-2%	.	6%
COC(=O)c1ccc2nc(-c3ccc(Cl)cc3)c(Cc3cccc(Cl)c3)n2c1	-23%	21%	.	3%	.	-3%
CCOC(=O)c1c(NC(=O)/C=C/C(=O)O)sc(C)c1-c1ccc(Cl)cc1	-86%	5µM*	-19%	?	1%	-5%
Cc1ccc(-c2nc3ccccc3n2C)o1	-5%	-7%	-43%	1%	-3%	-12%
Cc1ccc(S(=O)(=O)N(Cc2nc(-c3cccc(C)c3)no2)C2CCCCC2)cc1	i	10µM*	16%	38%	-6%	.
Cc1ccccc1NC(=O)CN(c1ccc(Cl)cc1Cl)S(=O)(=O)c1ccccc1	i	?	-1%	0%	-8%	.
O=C(Cc1ccc(F)cc1)NCCS(=O)(=O)N1CCN(c2cccc(Cl)c2)CC1	-43%	10µM*	16%	2%	?	0%
Cc1ccc(S(=O)(=O)N2C[C@H]3C(=O)C[C@@H](c4ccc(Cl)cc4)N(S(=O)(=O)c4ccc(C)cc4)[C@H]3C[C@H]2c2cccc3ccccc23)cc1	7%	9%	.	4%	.	-1%
Cc1nc2ccccc2c(N)c1C(=O)/C=C/c1ccccc1	-96%	10µM*	2%	?	0%	-3%
COc1ccc(-c2cn3nc(N4CCC(C(=O)NCc5cccc(Cl)c5)CC4)sc3n2)cc1	i	17%	-8%	-10%	0%	.
COc1ccc(C(C)C)cc1S(=O)(=O)NCCc1c(C)[nH]c2ccc(C)cc12	i	11µM*	-6%	2%	-21%	.
COC(=O)c1cc(NC(=O)c2cc(C(C)(C)C)nn2Cc2ccc(F)cc2)ccc1N1CCOCC1	-23%	3.5µM*	-21%	-27%	-10%	-2%
COc1ccc(NC(=S)N/N=C/c2ccc(F)cc2)cc1OC	-20%	?	-5%	5.6µM*	-4%	0%
CCCCC/C=C\C/C=C\CCCCCCCC(=O)O	.	.	.	.	?	-5%
CCc1cc(=O)oc2c3c(cc(OCC(=O)NCCCC(=O)O)c12)OC(C)(C)CC3	12%	11%	1%	-7%	10µM*	-1%
CCn1cc(CN2CCC(C(=O)Nc3ccc(Oc4ccccc4)nc3)CC2)cn1	-6%	-11%	-22%	25%	?	-15%
SMILES	PTHR1 agonist	GLP-1R inv ag	RGS4 inhibitor	HEK293 tox	GCN5L2 inh	GLP-1R agonist
C[C@@H]1CN([C@H](C)CO)C(=O)c2cc(NC(=O)Nc3ccc(C(F)(F)F)cc3)ccc2O[C@H]1CN(C)S(=O)(=O)c1ccc(Cl)cc1	-17%	3.2µM*	-10%	-28%	-12%	-3%
CC1=C(C(=O)Nc2ccccc2C(=O)N2CCCCC2)SCCO1	i	-19%	-17%	8%	-19%	-3%
COc1ccccc1C(=O)Nc1c(C(=O)N(CCN(C)C)Cc2ccco2)oc2ccccc12	i	?	1%	?	-19%	22%
COc1ccccc1CNc1nc(NC(C)C)nc2ccsc12	-1%	?	.	?	.	3%
CC(Oc1cccc(Cl)c1)C(=O)Nc1cc(Cl)ccc1N1CCOCC1 (stereo not given)	-46%	13µM*	-15%	-1%	-1%	12%
COc1ccccc1N1CCN(C(=O)c2cc(-c3ccc(F)cc3)[nH]c2C)CC1	-25%	11µM*	4%	?	-6%	0%
CN(C)Cc1cc(C(C)(C)c2ccccc2)ccc1O	i	10µM*	0%	-8%	.	-2%
CC(C)Cc1nc2ccccc2n1CCc1ccccc1	i	13µM*	-11%	?	-1%	18%
Nc1ccn([C@@H]2O[C@H](CNCC3=CCOc4ccc(O)cc43)[C@@H](O)[C@H]2O)c(=O)n1	-25%	-9%	.	4%	.	10%
Cc1ccccc1NC(=O)N1CCc2c(sc3c2CCCC3)C1c1ccccc1 (stereo not given)	-19%	10µM*	25%	13%	-17%	.
